Test results from PubChem BioAssay (NCATS).
Records with an inconclusive call do not appear. The source made the active and inactive calls. Calls follow the shape of the dose curve; as a rule, active = well fitted curve in the direction sought with a large enough effect; inconclusive = small, poorly fitted or top-dose-only effect, or another doubt; inactive = no such curve, though single readings can be large; an effect the other way counts as inactive or inconclusive.

Columns and labels:
[1] = MultiTox-Fluor Cytotoxicity Assay - LYMP1-001 - Dead Cells (AID 946)
Method in brief: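 Cytotoxicity as increased dead-cell protease fluorescence (bis-AAF-R110, 485/520 nm), read 60 min after MultiTox-Fluor reagent. Human lymphoblastoid line exposed 16 h; Hill-fitted AC50, with DMSO as 0% and 15 uM tetraoctylammonium bromide as 100%.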

[2] = Cell Viability - LYMP1-002 - Assay at 16 hr (AID 948)
Method in brief: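 ATP luminescence (CellTiter-Glo) was measured after 16 hr compound exposure at 37 C of 2500 lymphoblastoid LYMP1-002 cells per well. Concentration-response curves were fitted with the Hill equation to give AC50.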

[3] = MultiTox-Fluor Cytotoxicity Assay - LYMP1-002 - Dead Cells (AID 960); also: nearly all actives have a fitted effect of over 60% in size
Method in brief: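 Concentration-dependent increases in membrane-leaked protease activity are quantified in LYMP1-002 cells after 16 hr treatment; values are normalized against DMSO and tetraoctylammonium bromide (15 uM) controls and AC50 derived by Hill modeling.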

[4] = MultiTox-Fluor Cytotoxicity Assay - LYMP1-003 - Dead Cells (AID 961); also: nearly all actives have a fitted effect of over 70% in size
Method in brief: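 Dead-cell protease release, detected as bis-AAF-R110 fluorescence at 485/520 nm, was measured in LYMP1-003 cells after 16 h compound treatment at 37 C. AC50 values came from Hill-modeled qHTS curves normalized to DMSO (0%) and 15 uM tetraoctylammonium bromide (100%).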

[5] = MultiTox-Fluor Cytotoxicity Assay - LYMP1-003 - Live Cells (AID 962);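 also: cells exposed to compound for 16 hours at 37 °C; cytotoxic hits lower the live-cell protease signal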
Method in brief: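 Human lymphoblastoid line LYMP1-003 in complete culture medium, treated 16 hr with titrated compounds. Viable cells quantified via cell-permeant GF-AFC substrate fluorescence; AC50 derived by Hill fitting.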

[6] = Cell Viability - LYMP1-003 - Assay at 40 hr (AID 964); also: series mostly up to about 92 µM; nearly all actives have a fitted effect of over 60% in size
Method in brief: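 Acute toxicity is scored as a concentration-dependent loss of intracellular ATP in LYMP1-003 cells (2500/well, complete medium) after 40 hr at 37 C, measured by CellTiter-Glo luminescence; AC50 values derive from standard Hill modelling.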

[7] = Cell Viability - LYMP2-003 (AID 965);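 also: cells exposed to compounds for 24 h before reading; nearly all actives have a fitted effect of over 50% in size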
Method in brief: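 CellTiter-Glo luminescence quantified ATP loss after 24 h compound treatment of LYMP2-003 lymphoblastoid cells at 37 C. Titration series were fitted with the standard Hill equation to give AC50.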

[8] = Cell Viability - LYMP2-004 (AID 966); also: nearly all actives have a fitted effect of over 65% in size
Method in brief: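 Viable-cell number estimated from ATP luminescence (CellTiter-Glo) in 2500 human lymphoblastoid cells/well after 24 hr at 37 C with compound. AC50 fitted to the standard Hill equation.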

[9] = Cell Viability - LYMP2-005 (AID 967); also: series mostly up to about 92 µM
Method in brief: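 LYMP2-005 human lymphoblastoid cells (2500/well) were treated with compounds for 24 h at 37 C. Intracellular ATP was then measured by CellTiter-Glo luminescence after 30 min at room temperature. AC50 values came from Hill-equation fits of qHTS concentration-response data.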

[10] = Cell Viability - LYMP2-009 (AID 968); also: series mostly up to about 92 µM; nearly all actives have a fitted effect of over 55% in size
[11] = Cell Viability - LYMP2-011 (AID 969); also: nearly all actives have a fitted effect of over 60% in size
Method in brief: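 Cells seeded at 2500 per well rest 5 hr before compound addition, then incubate 24 hr at 37 C. CellTiter-Glo reagent is added for 30 min at room temperature before luminescence detection.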

[12] = Cell Viability - LYMP2-015 (AID 971); also: nearly all actives have a fitted effect of over 55% in size
Method in brief: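 AC50 values reflect Hill-model fits of ATP-based luminescence (CellTiter-Glo) from a human lymphoblastoid line, 2500 cells/well, treated 24 hr at 37 C.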

[13] = Cell Viability - LYMP2-017 (AID 972);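 also: series mostly up to about 92 µM; cells exposed to compound for 24 hours at 37 °C; nearly all actives have a fitted effect of over 55% in size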
Method in brief: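 In this qHTS format, lymphoblastoid cells in complete medium receive test compound for a day at 37 C before ATP content is quantified by luciferase luminescence. Reported AC50 figures come from standard Hill-equation curve fitting.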

[14] = Cell Viability - LYMP2-019 (AID 973); also: nearly all actives have a fitted effect of over 55% in size
Method in brief: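 AC50 values come from Hill-equation modelling of qHTS concentration-response curves, where viability is measured as luciferase-based ATP luminescence in the lymphoblastoid line after 24 hr compound exposure in complete culture medium.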

[15] = Cell Viability - LYMP2-021 (AID 974)
Method in brief: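 In qHTS format, compounds are tested against 2500 lymphoblastoid cells per well for 24 h; viable cell number is inferred from ATP-driven luciferase light, and Hill-equation fitting yields AC50 values.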

[16] = Cell Viability - LYMP2-023 (AID 975)
Method in brief: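 In this qHTS, ATP-based luciferase luminescence (CellTiter-Glo) is quantified in human lymphoblastoid cells after 24 hr compound treatment at 37 C; tetraoctylammonium bromide serves as positive control. Concentration-response curves are Hill-fitted to give AC50.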

[17] = Cell Viability - LYMP1-003 - Assay at 24 hr (AID 963)
Method in brief: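 The lymphoblastoid line was treated with titrated compounds for 24 hours, and viable cell number estimated from luciferase-based ATP luminescence.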

[18] = Cell Viability - LYMP2-013 (AID 970)
Method in brief: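 In complete culture medium, human lymphoblastoid cells were dosed for 24 hr at 37 C, with tetraoctylammonium bromide (6.4pM to 92 uM) as positive control. Viability reflects luciferase-based ATP signal; AC50 derived from concentration-response curves.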

[19] = MultiTox-Fluor Cytotoxicity Assay - LYMP1-002 - Live Cells (AID 955);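 also: cells exposed to compound for 16 hours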
Method in brief: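 In this qHTS viability format, lymphoblastoid cells (LYMP1-002, human) received compound for 16 hr at 37 C. Fluorogenic GF-AFC cleavage by viable cells was detected at 405/510 nm after 1 h at room temperature.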

Measured: Potency

Cc1cc(C)cc(N)c1
inactive: [1] | [2] | [3] | [4] | [5] | [6] | [7] | [8] | [9] | [10] | [11] | [12] | [13] | [14] | [15] | [16]

Cc1cccc2ccccc12
inactive: [1] | [2] | [3] | [5] | [17] | [6] | [7] | [8] | [10] | [11] | [18] | [12] | [13] | [14] | [15] | [16]

ON=C1CCCCC1
inactive: [1] | [2] | [19] | [3] | [4] | [5] | [6] | [7] | [8] | [9] | [10] | [11] | [13] | [14] | [15]

CC(C)=CCl
inactive: [1] | [2] | [19] | [4] | [5] | [17] | [6] | [7] | [8] | [10] | [11] | [18] | [12] | [13] | [14] | [15] | [16]

NC(=O)NC(N)=O
inactive: [1] | [2] | [19] | [3] | [4] | [5] | [17] | [7] | [8] | [9] | [10] | [11] | [18] | [12] | [13] | [14] | [15] | [16]

CC(=O)OC(C)=O
inactive: [1] | [2] | [19] | [3] | [4] | [5] | [6] | [8] | [9] | [10] | [11] | [18] | [12] | [13] | [14] | [15] | [16]

Cc1cc([N+](=O)[O-])ccc1N
inactive: [1] | [2] | [19] | [4] | [5] | [17] | [7] | [8] | [10] | [11] | [18] | [12] | [13] | [14] | [15] | [16]

O=C(O)c1ccccc1[N+](=O)[O-]
inactive: [1] | [2] | [19] | [4] | [5] | [17] | [6] | [7] | [8] | [9] | [10] | [11] | [18] | [12] | [13] | [14] | [15] | [16]

c1ccc(Nc2ccccc2)cc1
inactive: [1] | [2] | [19] | [3] | [4] | [5] | [17] | [6] | [8] | [9] | [10] | [11] | [18] | [12] | [13] | [14] | [15] | [16]
